Screening results (PubChem)
Compounds with a hit are over-represented: about 1.8% of the library has one in this group of screens.
Beta apoptosis – beta cell apoptosis inhibition; INS-1E cytokine-induced death, ATP luminescence, 48 h; percent of positive-control rescue, neutral wells zero; 0.8% of 300,000 active; AID 435005; protection from apoptosis, % (concentration not given with the values);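 active = Every replicate reaches about 75%, or at least half do and their mean reaches it too, limit read from the data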;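 also: higher means more ATP so stronger rescue from cytokine killing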
Jurkat NFkB inh – lowers PMA/ionomycin-induced NF-kB signal in Jurkat cells | PMA/ionomycin-induced NF-kB luciferase reporter, luminescence | inhibition, % at 4 µM | 0.53% of 330,000 active; in the data active = inhibition above about 50%
697 NFkB inh – inhibitors of the PMA/ionomycin-induced NF-kB reporter in 697 B cells; 697 B-cell NF-kB luciferase reporter, 16 h; inhibition, % at 4 µM; 0.33% of 330,000 active; AID 435022; in the data active = inhibition above about 35%
Gli-Sufu block – blocks Gli-Sufu signaling in a luciferase reporter | Sufu-KO-LIGHT fibroblasts, Gli luciferase reporter luminescence | inhibition, % at 5 µM | 0.74% of 340,000 active | AID 588413;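 active = inhibition above about 55%, limit read from the data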
Gli-Sufu confirm – confirmation of Gli-SUFU pathway antagonists; shares compounds with Gli-Sufu block; inhibition, % at 5 µM; 40% of 2,500 active; AID 602428; Sufu-KO-LIGHT cells, Gli luciferase reporter, luminescence;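 active = mean inhibition at 5 µM reaching about 45%, limit read from the data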
Gli cytotox – cytotoxicity counter-screen for Gli-SUFU antagonists | shares compounds with Gli-Sufu block | Sufu-KO-LIGHT cells cytotoxicity, ATP luminescence | cytotoxicity, % at 5 µM | 32% of 2,500 active | AID 651994;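 active = mean cytotoxicity at 5 µM above about 25%, limit read from the data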;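 also: cells exposed to compound overnight for roughly 16 to 18 hours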
Wnt3a counter – counter-screen for Gli-SUFU antagonists: Wnt3a reporter inhibition. shares compounds with Gli-Sufu block. Wnt-LIGHT cells, Wnt3a-driven luciferase reporter, luminescence. inhibition, % at 6.25 µM. 20% of 2,500 active. AID 651995;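 active = mean inhibition above about 25%, limit read from the data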
Numbers stand for hits.

`Cc1ccc(/C=N/NC(=O)Cn2nccc2C)o1` gave Beta apoptosis inactive, Jurkat NFkB inh inactive, 697 NFkB inh inactive, Gli-Sufu block 60, Gli-Sufu confirm inactive, Gli cytotox inactive and Wnt3a counter inactive.
Cc1cc2cc(CNC(=O)c3ccc(C)c([N+](=O)[O-])c3)ccc2[nH]1 was read as Beta apoptosis inactive, Jurkat NFkB inh inactive, 697 NFkB inh inactive, Gli-Sufu block 58, Gli-Sufu confirm inactive, Gli cytotox 26 and Wnt3a counter inactive.
For COc1ccc(C)cc1S(=O)(=O)N1CCN(S(=O)(=O)c2cc(C)ccc2OC)C(C)C1 (stereo not drawn) the results were Beta apoptosis inactive, Jurkat NFkB inh inactive, 697 NFkB inh inactive and Gli-Sufu block inactive.
CC(=O)N(CCC(Cc1ccccc1)c1ccc2c(c1)OCO2)Cc1ccc(Cl)cc1 (stereo not drawn) was read as Beta apoptosis inactive, Jurkat NFkB inh inactive, 697 NFkB inh inactive and Gli-Sufu block inactive.
For CCN1CCCC1CNC(=O)C1CCCN(S(=O)(=O)c2cccc3nsnc23)C1 (stereo not drawn) the results were Beta apoptosis inactive, Jurkat NFkB inh inactive, 697 NFkB inh inactive and Gli-Sufu block inactive.
`Clc1ccc(C[n+]2cc(-c3ccccc3)n3c2CCC3)cc1Cl` gave Beta apoptosis inactive, Jurkat NFkB inh inactive, 697 NFkB inh inactive, Gli-Sufu block 59.2, Gli-Sufu confirm 51.0, Gli cytotox 37.5 and Wnt3a counter inactive.
CCNC(=O)OCCC12CC3CC(CC(C3)C1)C2 was read as Beta apoptosis inactive and Gli-Sufu block inactive.
Clc1ccc(-c2c[n+](Cc3ccc(Cl)cc3Cl)c3n2CCCCC3)cc1 was read as Beta apoptosis inactive, Jurkat NFkB inh inactive, 697 NFkB inh inactive, Gli-Sufu block 65.5, Gli-Sufu confirm 74.6, Gli cytotox 30.4 and Wnt3a counter inactive.
For O=c1c(-c2ccc(Oc3ccccc3)cc2)[n+]([O-])c2ccccc2n1OCc1ccccn1 the results were Beta apoptosis inactive, Jurkat NFkB inh inactive, 697 NFkB inh inactive, Gli-Sufu block 94.6, Gli-Sufu confirm inactive, Gli cytotox inactive and Wnt3a counter inactive.
Screening CCn1c(O)c(N=NC(=O)CNC(=O)Cc2ccccc2)c2ccccc21 returned Beta apoptosis inactive, Jurkat NFkB inh inactive, 697 NFkB inh inactive and Gli-Sufu block inactive.
O=C(N/N=C/c1cccc([N+](=O)[O-])c1)c1cccc2cc[nH]c12 was read as Beta apoptosis inactive, Jurkat NFkB inh inactive, 697 NFkB inh inactive and Gli-Sufu block inactive.
Screening CCC(C)C(NS(=O)(=O)c1ccc(C)cc1)C(=O)O (stereo not drawn) returned Beta apoptosis inactive, Jurkat NFkB inh inactive, 697 NFkB inh inactive and Gli-Sufu block inactive.
For COC(=O)c1ccc(-c2nc(CN3CCCN(C(=O)c4ccco4)CC3)c(C)o2)cc1 the results were Beta apoptosis inactive, Jurkat NFkB inh inactive, 697 NFkB inh inactive and Gli-Sufu block inactive.
`CCOc1ccc(-c2nnc(-c3cccs3)o2)cc1OCC` gave Beta apoptosis inactive, Jurkat NFkB inh inactive, 697 NFkB inh inactive and Gli-Sufu block inactive.
Cc1csc(N(C(=O)c2cccc(S(=O)(=O)N(C)C)c2)c2ccccc2)n1 was read as Beta apoptosis inactive, Jurkat NFkB inh inactive, 697 NFkB inh inactive, Gli-Sufu block 57, Gli-Sufu confirm inactive, Gli cytotox inactive and Wnt3a counter inactive.
Screening O=C(NC1CCN(Cc2ccccc2)CC1)C1CCN(S(=O)(=O)c2cccc3nsnc23)CC1 returned Beta apoptosis inactive, Jurkat NFkB inh inactive, 697 NFkB inh inactive, Gli-Sufu block 59, Gli-Sufu confirm inactive, Gli cytotox 29 and Wnt3a counter inactive.
Screening COc1ccccc1OCC(=O)NNC(=O)c1ccoc1C returned Jurkat NFkB inh inactive, 697 NFkB inh inactive and Gli-Sufu block inactive.
For Cc1noc(/C=C/c2ccccn2)c1[N+](=O)[O-] the results were Beta apoptosis inactive, Jurkat NFkB inh inactive, 697 NFkB inh inactive, Gli-Sufu block 98.7, Gli-Sufu confirm inactive, Gli cytotox 28.5 and Wnt3a counter inactive.
Screening CCCc1sc(N/N=C/c2ccccn2)nc1-c1ccc(Br)cc1 returned Beta apoptosis 110.6, Jurkat NFkB inh inactive, 697 NFkB inh inactive, Gli-Sufu block 63.9, Gli-Sufu confirm 80.5, Gli cytotox inactive and Wnt3a counter 87.8.
For CCCCOc1ncnc2c1[nH]c1ccc(F)cc12 the results were Beta apoptosis 110, Jurkat NFkB inh inactive, 697 NFkB inh inactive, Gli-Sufu block 58, Gli-Sufu confirm 56, Gli cytotox 29 and Wnt3a counter inactive.
`COC(=O)c1ccc(CNC(=O)CSC(C)C(=O)Nc2cc(C)on2)cc1` (stereo not drawn) gave Beta apoptosis inactive, Jurkat NFkB inh inactive, 697 NFkB inh inactive and Gli-Sufu block inactive.
For COc1cccc(NC(=O)CN(C)C(=O)c2ccccc2OCc2c(C)noc2C)c1 the results were Beta apoptosis inactive, Jurkat NFkB inh inactive, 697 NFkB inh inactive and Gli-Sufu block inactive.
`COc1ccc(Br)cc1C(=O)NC(=S)Nc1ccc(CN2CCOCC2)cc1` gave Beta apoptosis inactive, Jurkat NFkB inh inactive, 697 NFkB inh inactive, Gli-Sufu block inactive, Gli-Sufu confirm inactive, Gli cytotox inactive and Wnt3a counter inactive.
`CCc1c(C)nc2cc(-c3ccc(OC)c(OC)c3)nn2c1N1CCCC1` gave Beta apoptosis inactive, Jurkat NFkB inh inactive, 697 NFkB inh inactive, Gli-Sufu block inactive, Gli-Sufu confirm 55.2, Gli cytotox 32.9 and Wnt3a counter inactive.
COc1ccc2c(c1)CCCC21SC(NC(C)=O)=NN1C(C)=O (stereo not drawn) was read as Beta apoptosis inactive, Jurkat NFkB inh inactive, 697 NFkB inh inactive, Gli-Sufu block inactive, Gli-Sufu confirm inactive, Gli cytotox inactive and Wnt3a counter inactive.
Screening O=C(Nc1cccc(Cl)c1)Nc1cccc(C(=O)O)c1 returned Beta apoptosis inactive, Jurkat NFkB inh inactive, 697 NFkB inh inactive and Gli-Sufu block inactive.
Screening O=C1c2ccccc2C2=Nc3ccccc3SC(c3cccc(F)c3)C12 (stereo not drawn) returned Beta apoptosis inactive, Jurkat NFkB inh inactive, 697 NFkB inh inactive and Gli-Sufu block inactive.
`O=C(CN1C(=O)c2ccccc2S1(=O)=O)c1ccc(F)cc1` gave Beta apoptosis inactive, Jurkat NFkB inh inactive, 697 NFkB inh inactive, Gli-Sufu block 76.0, Gli-Sufu confirm 82.9, Gli cytotox inactive and Wnt3a counter 90.5.
Screening CCCOc1ccccc1N/C(=N/c1nc(C)cc(C)n1)NC(=O)COc1ccc(OC)cc1 returned Beta apoptosis inactive, Jurkat NFkB inh inactive, 697 NFkB inh inactive, Gli-Sufu block 66.6, Gli-Sufu confirm 47.9, Gli cytotox inactive and Wnt3a counter inactive.
For COc1ccc(NS(=O)(=O)c2ccc(N3CCCCC3)c(N)c2)cc1 the results were Beta apoptosis 102.4, Jurkat NFkB inh inactive, 697 NFkB inh inactive, Gli-Sufu block 57.9, Gli-Sufu confirm 73.5, Gli cytotox 26.9 and Wnt3a counter inactive.
For Cc1cc(C(=O)Nc2ccc(Cl)cc2)c(C)n1Cc1cccs1 the results were Beta apoptosis inactive, Jurkat NFkB inh inactive, 697 NFkB inh inactive and Gli-Sufu block inactive.
